From PubChem BioAssay (NCATS)
Several values for one entry are separate records, joined by “and”; a condition that tells them apart may be missing. Equal values may be shown once. Records with an inconclusive call do not appear. Some structures have more than one record in an assay (separate samples or runs), and their calls can disagree. Activity calls are given as the source filed them. Unless noted, calls follow the shape of the dose curve; as a rule, active = well fitted curve in either direction with a large enough effect (not every such curve was filed as active); inconclusive = small, poorly fitted or top-dose-only effect, or another doubt; inactive = flat fitted curve, though single readings scatter.

biological target: Glucocorticoid receptor (Homo sapiens) (UniProt P04150); assay: GR-EFC Redistribution (AID 451; calls by dose curve); settings: CHO-K1 GR-EFC translocation, beta-gal luminescence, 2 h
Sequence (P04150 whole entry, looked up, the tested form may be a part): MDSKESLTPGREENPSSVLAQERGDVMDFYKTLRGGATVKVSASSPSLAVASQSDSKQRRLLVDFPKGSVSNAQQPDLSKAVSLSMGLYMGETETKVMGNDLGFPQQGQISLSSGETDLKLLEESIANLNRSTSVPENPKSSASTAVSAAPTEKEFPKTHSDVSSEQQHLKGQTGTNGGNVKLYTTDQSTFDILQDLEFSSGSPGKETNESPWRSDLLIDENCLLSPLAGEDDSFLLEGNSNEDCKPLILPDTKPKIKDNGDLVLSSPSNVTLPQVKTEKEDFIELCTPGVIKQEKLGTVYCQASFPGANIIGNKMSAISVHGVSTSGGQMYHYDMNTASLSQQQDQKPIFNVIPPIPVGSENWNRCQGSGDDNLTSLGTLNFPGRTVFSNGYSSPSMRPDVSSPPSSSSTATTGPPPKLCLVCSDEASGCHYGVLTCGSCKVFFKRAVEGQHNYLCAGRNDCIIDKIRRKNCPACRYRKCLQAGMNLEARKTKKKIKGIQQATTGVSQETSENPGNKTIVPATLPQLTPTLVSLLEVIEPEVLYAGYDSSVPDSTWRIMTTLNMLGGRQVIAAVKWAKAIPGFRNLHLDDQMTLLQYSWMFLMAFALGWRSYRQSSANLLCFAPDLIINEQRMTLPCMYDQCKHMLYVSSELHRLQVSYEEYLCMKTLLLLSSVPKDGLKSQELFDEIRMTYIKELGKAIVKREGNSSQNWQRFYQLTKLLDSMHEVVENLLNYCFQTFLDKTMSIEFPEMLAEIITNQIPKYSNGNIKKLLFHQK
How it was run: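 Translocation of GR-ED fusion to nuclear EA restores b-gal, read by luminescence after 1 h room-temperature detection. Engineered CHO-K1 biosensor cells, 1,000/well, exposed 2 h at 37 C to titrations up to 46 uM final.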
Potency is read from the fitted curve at half-maximal effect.

Potency, inactive:
CC[N+](C)(CC)CCC[n+]1c(-c2ccccc2)c2cc(N)ccc2c2ccc(N)cc21 > 20.6 µM
N[C@H](C(=O)O)c1ccc(C(=O)O)c(O)c1 > 46 µM
O=C(O)Cc1cc2ccccc2nc1C(=O)O > 46 µM
CC(N)=NCCC[C@H](N)C(=O)O > 46 µM
N[C@@H]1CCN(O)C1=O > 46 µM
NC[C@](O)(CS(=O)(=O)O)c1ccc(Cl)cc1 > 46 µM
CO[C@@]12C[C@@H](COC(=O)c3cncc(Br)c3)CN(C)[C@H]1Cc1cn(C)c3cccc2c13 > 20.6 µM and > 46 µM
COc1ccccc1NC(=O)Nc1nc(-c2cccnc2)nc2ccccc12 > 46 µM
CC(C)SC(=N)N > 46 µM
O=C(O)COc1ccc(OCCNC[C@@H](O)COc2ccccc2)cc1 > 46 µM
N[C@H](CCC(=O)NCC(=O)O)C(=O)O > 46 µM
CC1=C(\C=C/C(C)=C/C=C\C(C)=C\C(=O)O)C(C)(C)CCC1 > 46 µM and > 20.6 µM
CCC(=O)O[C@H](CC(=O)O)C[N+](C)(C)C > 46 µM
N[C@]1(C(=O)O)CCc2cc(C(=O)O)ccc21 > 46 µM
C[C@@](N)(C(=O)O)c1ccc(P(=O)(O)O)cc1 > 46 µM
C[C@H](C[C@H](N)C(=O)O)C(=O)O > 46 µM
O=C(O)[C@H]1CCCNC1 > 46 µM
O=C(O)[C@H]1CN(CCCP(=O)(O)O)CCN1 > 46 µM
NCCC(=O)O > 46 µM
N[C@@H](C(=O)O)c1ccc(P(=O)(O)O)cc1 > 46 µM
C[C@@](N)(C(=O)O)c1ccc(C(=O)O)cc1 > 46 µM
N[C@H](C(=O)O)c1nn[nH]n1 > 46 µM
N[C@H](C(=O)O)[C@@H]1C[C@@H]1C(=O)O > 46 µM
C[C@H](N=C(NC#N)Nc1ccncc1)C(C)(C)C > 46 µM and > 20.6 µM
CC[C@](N)(CCC(=O)O)C(=O)O > 46 µM
CC(N)=NCCCC[C@H](N)C(=O)O > 46 µM
C[C@@H](CCc1ccc(O)cc1)NCCc1ccc(O)c(O)c1 > 46 µM and > 20.6 µM
CC(C)[C@@H]1[C@H]2CC[C@H](C2)[C@H]1N > 46 µM
N[C@H](C(=O)O)c1ccc(C(=O)O)cc1 > 46 µM
C=C[C@@]1(C)CC(=O)[C@@]2(O)[C@@]3(C)[C@@H](O)CCC(C)(C)[C@@H]3[C@H](O)[C@H](OC(C)=O)[C@@]2(C)O1 > 46 µM
N[C@H](CCC(=O)N[C@H](CSN=O)C(=O)NCC(=O)O)C(=O)O > 46 µM
c1ccc2oc(C3=NCCN3)cc2c1 > 46 µM
CC(C)(C)NC[C@H](O)COc1cccc2[nH]c(=O)[nH]c12 > 46 µM
CCC(=O)N[C@@H]1Cc2ccccc2[C@@H](c2ccccc2)C1 > 46 µM
S=C(S)O[C@@H]1C[C@@H]2C[C@H]1[C@@H]1CCC[C@H]21 > 46 µM

biological target: Mitogen-activated protein kinase 10 (Mus musculus) (UniProt Q61831); assay: JNK3 AlphaScreen Assay (AID 530); settings: JNK3 lysate, c-Jun phosphorylation; series mostly up to 57.1 µM; activity change, negative = inhibition: at the top concentration;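 also: kinase came from lysate of stimulated human HepG2 cells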;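 as to activity change, negative = inhibition: signal reports phosphorylation of biotinylated GST-cJun 1-79 at Ser73 with 10 µM ATP; % is scaled to controls: 0 for no effect and ±100 for the full control effect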
How it was run: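 qHTS titrations with 15 min compound pre-incubation before adding ATP (10 uM final). Read-out: AlphaScreen of Ser73-phosphorylated biotin-GST-cJun using HepG2 lysate JNK3 activated by IL-1β and TNFα.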

Activity change, negative = inhibition, inactive:
CC[N+](C)(CC)CCC[n+]1c(-c2ccccc2)c2cc(N)ccc2c2ccc(N)cc21 -25.9% [at 25.6 µM]
N[C@H](C(=O)O)c1ccc(C(=O)O)c(O)c1 10%
O=C(O)Cc1cc2ccccc2nc1C(=O)O -14%
CC(N)=NCCC[C@H](N)C(=O)O -7.72%
COc1ccccc1NC(=O)Nc1nc(-c2cccnc2)nc2ccccc12 -12.4%
CC(C)SC(=N)N -12.3%
O=C(O)COc1ccc(OCCNC[C@@H](O)COc2ccccc2)cc1 -2.63%
N[C@H](CCC(=O)NCC(=O)O)C(=O)O -1.28%
CCC(=O)O[C@H](CC(=O)O)C[N+](C)(C)C -22%
C[C@@](N)(C(=O)O)c1ccc(P(=O)(O)O)cc1 -13.4%
C[C@H](C[C@H](N)C(=O)O)C(=O)O -9.94%
NCCC(=O)O -7.79%
N[C@@H](C(=O)O)c1ccc(P(=O)(O)O)cc1 10.6%
N[C@H](C(=O)O)c1nn[nH]n1 -1.62%
CC[C@](N)(CCC(=O)O)C(=O)O -9.1%
N[C@H](C(=O)O)c1ccc(C(=O)O)cc1 12.5%
C=C[C@@]1(C)CC(=O)[C@@]2(O)[C@@]3(C)[C@@H](O)CCC(C)(C)[C@@H]3[C@H](O)[C@H](OC(C)=O)[C@@]2(C)O1 7.42%
N[C@H](CCC(=O)N[C@H](CSN=O)C(=O)NCC(=O)O)C(=O)O 12%
c1ccc2oc(C3=NCCN3)cc2c1 2.73%
CCC(=O)N[C@@H]1Cc2ccccc2[C@@H](c2ccccc2)C1 -15.6%
S=C(S)O[C@@H]1C[C@@H]2C[C@H]1[C@@H]1CCC[C@H]21 -24.4%

Potency, inactive:
N[C@@H]1CCN(O)C1=O
NC[C@](O)(CS(=O)(=O)O)c1ccc(Cl)cc1
COC(=O)[C@@H]1[C@@H]2C[C@H]3c4[nH]c5ccccc5c4CCN3C[C@@H]2CC[C@@H]1O
CC1=C(\C=C/C(C)=C/C=C\C(C)=C\C(=O)O)C(C)(C)CCC1
N[C@]1(C(=O)O)CCc2cc(C(=O)O)ccc21
O=C(O)[C@H]1CCCNC1
O=C(O)[C@H]1CN(CCCP(=O)(O)O)CCN1
CCN(Cc1ccncc1)C(=O)[C@@H](CO)c1ccccc1
C[C@@](N)(C(=O)O)c1ccc(C(=O)O)cc1
N[C@H](C(=O)O)[C@@H]1C[C@@H]1C(=O)O
CNCC[C@H](Oc1ccccc1OC)c1ccccc1
C[C@H](N=C(NC#N)Nc1ccncc1)C(C)(C)C
CC(N)=NCCCC[C@H](N)C(=O)O
C[C@@H](CCc1ccc(O)cc1)NCCc1ccc(O)c(O)c1
CC(C)[C@@H]1[C@H]2CC[C@H](C2)[C@H]1N
CC(C)(C)NC[C@H](O)COc1cccc2[nH]c(=O)[nH]c12

Potency, inactive and 3.16 µM (active):
CO[C@@]12C[C@@H](COC(=O)c3cncc(Br)c3)CN(C)[C@H]1Cc1cn(C)c3cccc2c13
